Screening data as filed in PubChem BioAssay.
Most compounds without a hit are left out; they make up all but 4.5% or so of the library.
Mdm2 MdmX PPI: human Mdm2/MdmX binding inhibition. O15151+Q00987. SaOS-2 split-luciferase Mdm2/MdmX complementation, luminescence. inhibition, % at 8 µM. actives 3% (n = 330,000);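 active means inhibition of at least 50% at 8 µM in the primary screen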
Target sequence (O15151 whole entry, looked up): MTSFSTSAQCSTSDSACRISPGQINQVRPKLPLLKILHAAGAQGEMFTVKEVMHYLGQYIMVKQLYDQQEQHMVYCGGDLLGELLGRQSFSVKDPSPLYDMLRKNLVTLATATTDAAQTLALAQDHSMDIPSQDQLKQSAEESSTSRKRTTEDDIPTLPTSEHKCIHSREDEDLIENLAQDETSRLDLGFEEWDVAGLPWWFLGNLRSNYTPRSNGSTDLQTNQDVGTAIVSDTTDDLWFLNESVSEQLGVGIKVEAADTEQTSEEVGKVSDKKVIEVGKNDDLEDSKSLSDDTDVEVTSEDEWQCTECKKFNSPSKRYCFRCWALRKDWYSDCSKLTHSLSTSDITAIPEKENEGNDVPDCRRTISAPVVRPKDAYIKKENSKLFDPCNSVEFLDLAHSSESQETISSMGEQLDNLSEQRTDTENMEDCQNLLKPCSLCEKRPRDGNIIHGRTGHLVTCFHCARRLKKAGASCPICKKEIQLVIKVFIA
Target sequence (Q00987 whole entry, looked up): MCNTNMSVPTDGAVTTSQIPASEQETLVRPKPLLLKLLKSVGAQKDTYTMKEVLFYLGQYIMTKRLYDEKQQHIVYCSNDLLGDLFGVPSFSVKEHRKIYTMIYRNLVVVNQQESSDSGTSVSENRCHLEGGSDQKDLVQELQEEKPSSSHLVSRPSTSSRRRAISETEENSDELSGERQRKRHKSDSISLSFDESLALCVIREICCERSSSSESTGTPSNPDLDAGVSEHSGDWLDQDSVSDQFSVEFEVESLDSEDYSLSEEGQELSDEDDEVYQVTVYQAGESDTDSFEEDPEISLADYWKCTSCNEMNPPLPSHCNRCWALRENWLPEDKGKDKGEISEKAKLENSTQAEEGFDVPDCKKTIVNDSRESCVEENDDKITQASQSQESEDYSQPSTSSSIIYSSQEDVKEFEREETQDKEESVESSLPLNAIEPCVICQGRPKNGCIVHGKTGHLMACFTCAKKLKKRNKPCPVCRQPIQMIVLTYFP
Beta cell apopt: blocks beta cell apoptosis. INS-1E cytokine-induced death, ATP luminescence, 48 h; percent of positive-control rescue, neutral wells zero. protection from apoptosis, % (test concentration not listed). actives 0.8% (n = 300,000);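 active means Every replicate reaches about 75%, or at least half do and their mean reaches it too, limit read from the data; inconclusive means At least half of replicates reach the limit but their mean does not; inactive means Under half of replicates reach the limit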;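 further: higher means more ATP so stronger rescue from cytokine killing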
Jurkat NFkB inh: inhibitors of the PMA/ionomycin-induced NF-kB reporter in Jurkat cells; PMA/ionomycin-induced NF-kB luciferase reporter, luminescence; inhibition, % at 4 µM; actives 0.53% (n = 330,000); in the data active means inhibition above about 50%
Gli-Sufu antag: blocks Gli-Sufu signaling in a luciferase reporter; actives 0.74% (n = 340,000); Sufu-KO-LIGHT fibroblasts, Gli luciferase reporter luminescence; AID 588413; inhibition, % at 5 µM;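 active means inhibition above about 55%, limit read from the data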
697 NFkB inh: inhibitors of the PMA/ionomycin-induced NF-kB reporter in 697 B cells; 697 B-cell NF-kB luciferase reporter, 16 h; inhibition, % at 4 µM; actives 0.33% (n = 330,000); AID 435022; in the data active means inhibition above about 35%
CSC inhib: cancer stem cell inhibition. actives 1.1% (n = 300,000). cancer stem cell-like cells viability, luminescence. inhibition, % at 7.5 µM; in the data active means inhibition above about 75%; inconclusive means no clear call, values can overlap the other calls; tested in HMLE shEcad cells
Mdm2-MdmX conf: confirmation of human Mdm2/MdmX interaction inhibitors. AID 489028. Mdm2-MdmX binding, luminescent assay. inhibition, % at 8 µM. shares compounds with Mdm2 MdmX PPI. actives 55% (n = 10,000); in the data active means inhibition above about 40%
FLuc counter: full-length luciferase inhibition in Mdm2/MdmX counter-screen. shares compounds with Mdm2 MdmX PPI. SaOS-2 full-length luciferase counterscreen, luminescence. inhibition, % at 8 µM. actives 77% (n = 6,200). AID 504607;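 active means mean inhibition at 8 µM reaching about 37%, which flags the compound as non-specific, limit read from the data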;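 further: p53-null SaOS-2 cells with luciferase driven by a doxycycline-inducible promoter; compound on cells about two nights before reading with doxycycline added after day one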
Numbers stand for hits; . = inactive; ? = inconclusive; / = not tested or not shown.

SMILES | Mdm2 MdmX PPI | Beta cell apopt | Jurkat NFkB inh | Gli-Sufu antag | 697 NFkB inh | CSC inhib | Mdm2-MdmX conf | FLuc counter
Cc1ccc(C(=O)N[C@@H](C)CN2C3=NC[C@H](C(C)C)N3C[C@H]2Cc2ccc(O)cc2)cc1Br | . | . | . | . | . | . | / | /
OCCN1CCN(c2nc(-c3ccccc3O)nc3ccccc23)CC1 | . | . | . | . | . | . | / | /
CCOC(=O)C1=C(COC(=O)c2ccc(Cl)cc2[N+](=O)[O-])NC(=O)NC1C (stereo not drawn) | . | / | . | . | . | . | / | /
O=C(Nc1ccccc1Br)C1CC(=O)N(c2ccc3c4c(cccc24)CC3)C1 (stereo not drawn) | 50 | . | . | . | . | . | 57 | 65
CSc1ncc(Cl)c(C(=O)Nc2cccc(C)c2)n1 | . | . | . | . | . | . | / | /
CCCc1cc(C(=O)O)c2ccccc2n1 | . | . | . | . | . | . | / | /
COc1cc2c(c(OC)c1OC)-c1ccc(SC)c(=O)cc1C(NC=O)CC2 (stereo not drawn) | / | / | / | . | / | / | / | /
CC1c2cc3c(cc2CCN1C(=O)c1ccc(Br)cc1)OCCCO3 (stereo not drawn) | 69.5 | . | . | . | . | . | 45.7 | 46.6
CCCN1C(=O)C(=O)c2cc(C)ccc21 | 60 | . | . | . | . | / | . | /
O=[N+]([O-])c1cc(CN2CCCC2)c2cccnc2c1O | / | . | / | . | / | . | / | /
CCOC(=O)c1ccc(N=c2sc(C(=O)OC)cc(=O)n2Cc2ccco2)cc1 | 54.5 | . | . | . | . | 92.4 | . | /
O=C(CSc1ccc(-c2ccc3c(c2)OCO3)nn1)Nc1nccs1 | 89.0 | . | . | . | . | . | . | /
CN(C1CCCC1)C1CCN(C(=O)CNC(=O)/C=C/c2ccccc2)CC1 | . | . | . | . | . | / | / | /
O=C(Nc1nc2cc3c(cc2s1)OCO3)C1=COCCO1 | 51.9 | . | . | . | . | . | . | /
COc1ccc([N+](=O)[O-])cc1COc1ccc2c(-c3ccccc3)cc(=O)oc2c1 | 52 | . | . | . | . | . | . | /
COc1cccc2cc(-c3cc(=O)oc4cc(C)c(OCC(C)=O)cc34)oc12 | 55 | . | . | . | . | . | . | /
C/C=C/c1ccc(O)c(OC)c1 | . | . | . | . | . | . | / | /
O=C(N/N=C/c1ccsc1)c1ccccn1 | . | . | . | . | . | . | / | /
COc1cc(-c2nc3cnccn3c2Nc2ccc(C)cc2)ccc1O | 69 | . | . | . | . | . | . | /
COc1ccc(-c2oc(=O)c3cc(OC)c(OC)cc3c2/C=C/c2cccc([N+](=O)[O-])c2)cc1 | 54.0 | . | . | . | . | . | . | /
O=C(Cn1cnc2c(nnn2Cc2ccc(F)cc2)c1=O)Nc1ccc2c(c1)OCCO2 | 71 | . | . | . | . | . | . | /
Cc1cc(SCC(=O)N/N=C/c2ccc(O)cc2O)nc2ccccc12 | 74 | . | . | . | . | 133 | 73 | .
O=C(CCNS(=O)(=O)c1ccccc1F)N1CCN(C/C=C/c2ccccc2)CC1 | . | . | . | . | . | . | / | /
O=C1Nc2ccc(Br)cc2/C1=C/C(=O)c1ccccc1 | / | / | / | . | / | / | / | /
COc1ccccc1C(=O)O/N=C(\N)c1ccccc1Cl | . | . | . | . | . | . | / | /
SMILES | Mdm2 MdmX PPI | Beta cell apopt | Jurkat NFkB inh | Gli-Sufu antag | 697 NFkB inh | CSC inhib | Mdm2-MdmX conf | FLuc counter
NC(=O)c1ccsc1NC(=O)COC(=O)c1ccc([N+](=O)[O-])o1 | . | . | . | . | . | / | / | /
C[C@]12c3[nH]c4ccc(Cl)cc4c3CCN1C(=O)[C@@H](CC(=O)NCc1cccc(C(F)(F)F)c1)C[C@@H]2C(=O)N1CCCCC1 | 81.3 | / | / | . | . | / | . | /
O=C(O)c1cccc(N=C2NC(=O)C(CO)(CO)S2)c1 | . | . | . | . | . | . | / | /
CCC(C)NC(=O)c1c(N)n(/N=C/c2cccnc2)c2nc3ccccc3nc12 (stereo not drawn) | 65 | . | . | . | . | . | 60 | 61
Cc1cc2nc(-c3ccc(SCC(=O)NC(C)C)nc3)[nH]c2cc1C | . | . | . | / | . | . | / | /
COc1nc(/C=C/N(C)C)c([N+](=O)[O-])c(OC)n1 | 52.0 | . | . | . | . | . | . | /
Cc1cccc(NC(=O)c2cc(-c3cccnc3)nc3c(C)cccc23)n1 | 50 | . | . | . | . | . | . | /
CCN(CC)CCN(C(=O)/C=C/c1cccs1)c1nc2ccc(Cl)cc2s1 | . | . | . | . | . | . | / | /
Cc1cccc(C)c1NC(=O)c1nc(S(=O)(=O)Cc2ccccc2)ncc1Cl | 68.1 | / | . | . | . | / | 97.7 | .
CCN(CC)S(=O)(=O)c1ccc(C(O)=C(C#N)c2nc3ccccc3n2C)cc1 | / | / | / | . | / | / | / | /
Cc1[nH]c2ccccc2c1C(=O)CSc1nc2ccccc2c(=O)n1CCCN1CCOCC1 | 59 | . | . | . | . | . | . | /
CSc1ccc(/C=C(/NC(=O)c2ccco2)C(=O)N2CCCCC2)cc1 | . | / | . | . | . | . | / | /
Cc1ccc(NS(=O)(=O)c2ccc3c(c2)NC(=O)CCS3)c(C)c1 | . | . | . | . | . | . | / | /
COc1ccc(C(=O)N2CCN(c3cccc(Cl)c3)CC2)c(OC)c1 | . | . | . | . | . | . | / | /
Cc1cc(Sc2nnc(N)s2)c2ccccc2n1 | 50 | / | . | . | . | . | . | .
Cc1ccc(C(NC(=O)C(C)C)c2cc([N+](=O)[O-])c3cccnc3c2O)cc1 (stereo not drawn) | 56.9 | . | . | . | . | 144.4 | 51.4 | 44.4
CC(=O)c1ccc(-n2c(C)c(C(C)=O)c3cc(O)ccc32)cc1 | 62 | . | . | . | . | . | 65 | 48
